Screening data (PubChem)
Sampled rows, rich in hits. Any-hit rate of the full collection: about 3%.
Peg3 prom inh = reduces Peg3 promoter-driven luciferase expression in HeLa; inhibition, % at 20 µM; HeLa PEG-Prom luciferase reporter, luminescence, overnight; 1.7% of 360,000 active;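 active = inhibition of at least 50% at 20 µM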
HIF-2a block = HIF-2a inhibition; 786-0 RCC cells HIF-2a reporter, luciferase luminescence, overnight; inhibition, % at 18.8 µM; 0.72% of 360,000 active;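 active = inhibition of the luminescence signal of 40% or more relative to plate controls, in a single-dose primary screen at 18.75 µM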
CF NFkB inh = blocks PAF-induced NF-kB reporter in cystic fibrosis cells; KKLEB NF-kB-GFP reporter, GFP fluorescence overnight; inhibition, % at 5 µM; 0.86% of 360,000 active; AID 588850;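 active = at least 50% inhibition at 5 µM, scaled per plate between neutral and stimulator controls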;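 note: PAF is a Pseudomonas aeruginosa culture filtrate used as stimulus; plate controls were PAF-stimulated DMSO wells for no effect and unstimulated DMSO wells for full effect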
TRPM1 prom inh = MITF TRPM1 promoter inhibition in SK-MEL-5 cells. SK-MEL-5 TRPM1 promoter luciferase, 24 h. inhibition, % at 12.5 µM. 0.83% of 330,000 active;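 active = mean inhibition across replicates of 60% or more, whatever share of single replicates reaches that level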
ABHD5-PLIN5 inh = inhibitors of human ABHD5-perilipin-5 interaction; Q00G26+Q8WTS1; 0.78% of 360,000 active; inhibition, % at 4 µM; Split G. princeps luciferase complementation, luminescence, 4 h;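 active = inhibition above the mean inhibition across every tested compound plus 3 SD, cut at about 22% in these data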;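 note: 0% = DMSO only wells and the 100% control is not disclosed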
KKLEB tox = reduces viability of KKLEB cystic fibrosis airway cells | KKLEB CF airway cells viability, ATPlite luminescence, overnight; stronger effect = lower value; cells stimulated with P. aeruginosa culture filtrate | 0.36% of 360,000 active | activity change (cytotoxicity), % at 5 µM | AID 602141;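 active = corrected activity change at or below -50% at 5 µM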
Mdm2-MdmX confirm = Mdm2/MdmX (human) interaction inhibition, confirmed; shares compounds with HIF-2a block; SaOS-2 split-luciferase Mdm2/MdmX complementation, luminescence; inhibition, % at 8 µM; 99% of 740 active; AID 504601;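 active = mean inhibition of the luminescence signal across two replicates at or above 26 percent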
HIF-2a inh conf = confirmation of HIF-2a inhibitors; 56% of 1,800 active; 786-0 RCC cells, HIF-2a luciferase reporter luminescence, overnight; shares compounds with HIF-2a block; AID 651580; inhibition, % at 18.8 µM;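 active = mean inhibition across four replicates of at least 40 percent at the single tested concentration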
HIF-1a cs = inhibits HIF-1a reporter, a counter-screen for HIF-2a inhibitors | shares compounds with HIF-2a block | MiaPaCa-2 HIF-1a luciferase reporter, desferoxamine, overnight | inhibition, % at 18.8 µM | 72% of 1,800 active | AID 651589;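 active = mean inhibition of the reporter signal across four replicates at the single tested dose of 50% or more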
Numbers without * were called inactive.

What do the screens show for `O=C(/C=C/c1ccccc1[N+](=O)[O-])OCC(=O)c1ccccc1`?
Peg3 prom inh: -108; HIF-2a block: -80; CF NFkB inh: -13; TRPM1 prom inh: -27; ABHD5-PLIN5 inh: -4; KKLEB tox: -2

Results for COc1ccc(C2CC(c3cccs3)=NN2C(=O)CCl)cc1OC (stereo not given) ?
Peg3 prom inh: 103*; HIF-2a block: 3; CF NFkB inh: 36; TRPM1 prom inh: 83*; ABHD5-PLIN5 inh: 5; KKLEB tox: -11; Mdm2-MdmX confirm: 96*

How did COc1ccc(Cl)cc1NC(=O)NCc1ccc2c(c1)OCO2 do in these assays?
Peg3 prom inh: -4; HIF-2a block: -17; CF NFkB inh: -10; TRPM1 prom inh: 7; ABHD5-PLIN5 inh: 0; KKLEB tox: 4

Results for CN(C)CCNC(=O)c1cccc(-c2cc(NC=O)c3ncc(-c4cccc(C(F)(F)F)c4)n3c2)c1 ?
Peg3 prom inh: 98*; HIF-2a block: 95*; CF NFkB inh: 1; ABHD5-PLIN5 inh: 14; KKLEB tox: -10; HIF-2a inh conf: 9; HIF-1a cs: 106*

Results for O=C(/C(=C\c1ccccc1)c1nc2ccccc2[nH]1)c1ccc(Cl)cc1 ?
Peg3 prom inh: 87*; HIF-2a block: 64*; CF NFkB inh: 42; TRPM1 prom inh: 20; ABHD5-PLIN5 inh: 21; KKLEB tox: -14; HIF-2a inh conf: -155; HIF-1a cs: 100*

What do the screens show for `CN(C)CCNC(=O)c1cccc(-c2cnc3c(NC=O)cc(-c4cc(F)c(F)c(F)c4)cn23)c1`?
Peg3 prom inh: 26; HIF-2a block: 88*; CF NFkB inh: 21; ABHD5-PLIN5 inh: 9; KKLEB tox: -17; HIF-2a inh conf: 8; HIF-1a cs: 107*

What do the screens show for `CCN(C(=O)CSc1nnc(-c2ccccc2OC)n1N)c1c(N)n(Cc2ccccc2)c(=O)[nH]c1=O`?
Peg3 prom inh: 4; HIF-2a block: 7; CF NFkB inh: -25; TRPM1 prom inh: -8; ABHD5-PLIN5 inh: 0; KKLEB tox: -8

How did O=C1NC[C@H](CCCCN2CCN(Cc3ccccc3)C(=O)C2=O)N(CCc2ccccc2)C1=O do in these assays?
HIF-2a block: 16; ABHD5-PLIN5 inh: 10

How did Cc1c(CCC(=O)NCCCn2ccnc2)c(=O)oc2c(C)c3oc4c(c3cc12)CCCC4 do in these assays?
Peg3 prom inh: -40; HIF-2a block: 47*; CF NFkB inh: 6; TRPM1 prom inh: 7; ABHD5-PLIN5 inh: 6; KKLEB tox: -5; HIF-2a inh conf: 63*; HIF-1a cs: 59*

Results for CNC(=O)NNC(=O)c1nc(-c2ccccc2)c(C)o1 ?
Peg3 prom inh: 8; HIF-2a block: 16; CF NFkB inh: -9; ABHD5-PLIN5 inh: 4; KKLEB tox: 6

What do the screens show for `CCc1ccc(S(=O)(=O)ON2C(=O)c3ccccc3C2=O)cc1`?
Peg3 prom inh: 51*; HIF-2a block: 46*; CF NFkB inh: 3; TRPM1 prom inh: 11; ABHD5-PLIN5 inh: 0; KKLEB tox: 10; HIF-2a inh conf: 51*; HIF-1a cs: -4

What do the screens show for `COc1ccc(C(C)(C)C)cc1NC(=S)NCCN1CCOCC1`?
Peg3 prom inh: 14; HIF-2a block: 13; CF NFkB inh: -7; TRPM1 prom inh: 0; ABHD5-PLIN5 inh: 1; KKLEB tox: 8

Results for Cc1ccc(/C=C2\SC(=S)N(CCCC(=O)Nc3ccc(O)cc3)C2=O)cc1 ?
Peg3 prom inh: -41; HIF-2a block: 80*; CF NFkB inh: 1; TRPM1 prom inh: 23; ABHD5-PLIN5 inh: 0; KKLEB tox: 1; Mdm2-MdmX confirm: 57*

Results for CC(C)Cn1cnc2c(c(-c3ccccc3)c(-c3ccccc3)n2Cc2ccco2)c1=N ?
Peg3 prom inh: 104*; HIF-2a block: 58*; CF NFkB inh: 13; TRPM1 prom inh: 17; ABHD5-PLIN5 inh: 6; KKLEB tox: -15; HIF-2a inh conf: 16; HIF-1a cs: 102*

What do the screens show for `Cc1ccc(Nc2ncc3c(n2)CC(C)(C)CC3=O)cc1`?
Peg3 prom inh: -312; HIF-2a block: -308; CF NFkB inh: 3; TRPM1 prom inh: -92; ABHD5-PLIN5 inh: -3; KKLEB tox: -14

What do the screens show for `COc1ccc(CC(=O)NC(C)(C)CC(C)=O)cc1OC`?
Peg3 prom inh: -1; HIF-2a block: 12; CF NFkB inh: 6; TRPM1 prom inh: 4; ABHD5-PLIN5 inh: 0; KKLEB tox: 0

How did O=C(NCCCC(NC(=O)OCc1ccccc1)C(=O)O)OCc1ccccc1 (stereo not given) do in these assays?
Peg3 prom inh: 13; HIF-2a block: 15; CF NFkB inh: 8; TRPM1 prom inh: 1; ABHD5-PLIN5 inh: -3; KKLEB tox: 16

Results for CCc1ccc(-c2nc(CS(=O)CC(=O)NCc3ccco3)c(C)o2)cc1 (stereo not given) ?
Peg3 prom inh: 46; HIF-2a block: 70*; CF NFkB inh: -25; TRPM1 prom inh: 35; ABHD5-PLIN5 inh: 11; KKLEB tox: 16; HIF-2a inh conf: 22; HIF-1a cs: 69*

How did O=[N+]([O-])c1cc(S(=O)(=O)N2CCCCCC2)ccc1Cl do in these assays?
Peg3 prom inh: 69*; HIF-2a block: 40*; CF NFkB inh: -12; TRPM1 prom inh: 38; ABHD5-PLIN5 inh: -4; KKLEB tox: -3; HIF-2a inh conf: 29; HIF-1a cs: 68*

How did COC(=O)c1ccc2nc(Nc3nc4c(F)cc(F)cc4s3)sc2c1 do in these assays?
Peg3 prom inh: 75*; HIF-2a block: 90*; CF NFkB inh: 38; TRPM1 prom inh: 95*; ABHD5-PLIN5 inh: -1; KKLEB tox: -20; HIF-2a inh conf: 94*; HIF-1a cs: 90*

What do the screens show for `Cc1ccc2nc(CCl)[n+]([O-])c(-c3ccccc3)c2c1`?
Peg3 prom inh: 6; HIF-2a block: 13; CF NFkB inh: 5; TRPM1 prom inh: -3; ABHD5-PLIN5 inh: 0; KKLEB tox: -5

Results for CCOc1ccc(OCc2cccc(C(=O)N3CCCCCC3)c2)cc1 ?
Peg3 prom inh: -86; HIF-2a block: 44*; CF NFkB inh: 10; TRPM1 prom inh: 52; ABHD5-PLIN5 inh: -2; KKLEB tox: -7; HIF-2a inh conf: 28; HIF-1a cs: -70
